mHTT CaM bind = inhibitors of human mutant huntingtin-calmodulin interaction; AlphaScreen His-mHTT/GST-CaM binding, luminescence; P42858; inhibition, % at 15 µM; hit rate 3.6% among 190,000;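 note: 0% = both proteins with DMSO and 100% = one protein alone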
Target sequence (P42858 whole entry, looked up, stated change not applied): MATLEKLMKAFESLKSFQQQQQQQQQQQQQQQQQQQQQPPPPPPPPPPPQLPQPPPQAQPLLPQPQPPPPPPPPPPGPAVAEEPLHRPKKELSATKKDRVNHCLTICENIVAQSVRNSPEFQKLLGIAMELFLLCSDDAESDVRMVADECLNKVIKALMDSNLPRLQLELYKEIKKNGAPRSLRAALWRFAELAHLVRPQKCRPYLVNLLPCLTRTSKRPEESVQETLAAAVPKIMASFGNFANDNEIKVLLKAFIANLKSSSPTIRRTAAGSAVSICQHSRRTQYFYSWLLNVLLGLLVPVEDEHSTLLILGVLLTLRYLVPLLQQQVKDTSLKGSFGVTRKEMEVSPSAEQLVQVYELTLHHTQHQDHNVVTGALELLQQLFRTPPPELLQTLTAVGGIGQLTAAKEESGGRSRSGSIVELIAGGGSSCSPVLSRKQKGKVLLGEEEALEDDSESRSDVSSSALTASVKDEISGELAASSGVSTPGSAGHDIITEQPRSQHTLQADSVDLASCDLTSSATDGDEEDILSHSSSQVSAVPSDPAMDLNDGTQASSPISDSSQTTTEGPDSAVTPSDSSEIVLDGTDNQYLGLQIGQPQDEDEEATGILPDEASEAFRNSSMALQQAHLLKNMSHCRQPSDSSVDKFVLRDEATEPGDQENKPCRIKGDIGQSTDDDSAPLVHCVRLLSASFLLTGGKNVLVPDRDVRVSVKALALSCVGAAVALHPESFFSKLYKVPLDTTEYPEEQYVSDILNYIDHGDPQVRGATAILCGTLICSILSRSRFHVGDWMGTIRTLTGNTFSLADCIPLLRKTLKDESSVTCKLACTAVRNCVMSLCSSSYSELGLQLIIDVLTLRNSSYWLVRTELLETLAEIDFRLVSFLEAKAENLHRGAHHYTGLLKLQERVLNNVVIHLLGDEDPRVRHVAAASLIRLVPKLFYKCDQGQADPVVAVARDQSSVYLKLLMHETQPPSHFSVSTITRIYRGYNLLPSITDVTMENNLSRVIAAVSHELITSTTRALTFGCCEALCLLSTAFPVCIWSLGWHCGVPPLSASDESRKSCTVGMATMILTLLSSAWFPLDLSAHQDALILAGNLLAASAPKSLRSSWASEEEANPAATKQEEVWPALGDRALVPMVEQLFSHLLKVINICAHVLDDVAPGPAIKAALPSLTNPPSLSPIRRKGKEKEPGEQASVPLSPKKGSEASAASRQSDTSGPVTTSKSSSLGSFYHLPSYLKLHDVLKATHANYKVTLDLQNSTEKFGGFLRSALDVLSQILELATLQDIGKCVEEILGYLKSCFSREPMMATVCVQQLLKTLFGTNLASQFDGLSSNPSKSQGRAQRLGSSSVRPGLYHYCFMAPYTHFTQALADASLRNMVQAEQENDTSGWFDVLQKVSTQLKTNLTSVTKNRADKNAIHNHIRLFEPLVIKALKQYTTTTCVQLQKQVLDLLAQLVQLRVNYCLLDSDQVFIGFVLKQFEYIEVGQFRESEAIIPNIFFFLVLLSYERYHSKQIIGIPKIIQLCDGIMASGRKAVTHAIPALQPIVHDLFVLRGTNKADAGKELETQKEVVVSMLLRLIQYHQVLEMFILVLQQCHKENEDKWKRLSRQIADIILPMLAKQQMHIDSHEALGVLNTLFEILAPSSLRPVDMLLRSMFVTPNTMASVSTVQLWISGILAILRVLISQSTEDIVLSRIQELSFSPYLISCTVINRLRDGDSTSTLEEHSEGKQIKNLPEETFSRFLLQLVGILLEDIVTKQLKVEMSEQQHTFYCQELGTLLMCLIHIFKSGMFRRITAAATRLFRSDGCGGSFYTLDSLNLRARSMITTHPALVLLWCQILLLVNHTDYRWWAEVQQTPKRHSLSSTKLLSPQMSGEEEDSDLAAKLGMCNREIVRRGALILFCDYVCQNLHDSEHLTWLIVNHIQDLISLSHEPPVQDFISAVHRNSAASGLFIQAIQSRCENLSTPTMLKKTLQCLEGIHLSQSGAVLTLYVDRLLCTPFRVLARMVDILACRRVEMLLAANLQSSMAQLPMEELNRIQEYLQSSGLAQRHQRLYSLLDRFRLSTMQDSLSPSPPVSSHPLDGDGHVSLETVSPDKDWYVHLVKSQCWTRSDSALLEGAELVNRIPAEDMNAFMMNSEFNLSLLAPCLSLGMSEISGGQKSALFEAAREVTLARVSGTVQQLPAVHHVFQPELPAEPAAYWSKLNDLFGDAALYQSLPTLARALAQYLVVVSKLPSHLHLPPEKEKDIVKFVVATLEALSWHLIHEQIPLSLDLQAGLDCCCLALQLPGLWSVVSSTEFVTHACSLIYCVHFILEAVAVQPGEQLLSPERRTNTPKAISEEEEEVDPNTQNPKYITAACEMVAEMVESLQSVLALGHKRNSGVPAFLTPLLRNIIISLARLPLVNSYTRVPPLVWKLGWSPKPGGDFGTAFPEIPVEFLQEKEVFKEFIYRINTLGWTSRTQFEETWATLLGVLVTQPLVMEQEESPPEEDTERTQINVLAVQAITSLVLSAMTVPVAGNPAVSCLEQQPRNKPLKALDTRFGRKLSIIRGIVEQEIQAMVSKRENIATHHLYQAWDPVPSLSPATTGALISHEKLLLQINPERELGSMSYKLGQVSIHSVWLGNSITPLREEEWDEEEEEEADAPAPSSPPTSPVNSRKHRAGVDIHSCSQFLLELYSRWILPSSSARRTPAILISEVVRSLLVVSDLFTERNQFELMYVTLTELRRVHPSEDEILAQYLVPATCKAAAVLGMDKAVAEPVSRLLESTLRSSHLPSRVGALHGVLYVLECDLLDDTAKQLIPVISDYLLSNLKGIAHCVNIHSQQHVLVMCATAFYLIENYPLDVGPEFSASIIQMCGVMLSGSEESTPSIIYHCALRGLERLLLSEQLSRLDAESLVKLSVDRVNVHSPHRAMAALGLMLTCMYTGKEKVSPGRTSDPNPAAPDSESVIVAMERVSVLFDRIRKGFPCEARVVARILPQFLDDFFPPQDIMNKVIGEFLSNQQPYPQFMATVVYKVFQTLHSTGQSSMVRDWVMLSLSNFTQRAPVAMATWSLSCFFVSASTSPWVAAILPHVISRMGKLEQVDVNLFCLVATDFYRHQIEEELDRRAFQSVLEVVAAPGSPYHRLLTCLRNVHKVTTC
Pf apPOL block = Pf-apPOL DNA polymerase inhibition. Recombinant Pf-apPOL, molecular beacon fluorescence, 1.5 h. hit rate 0.25% among 210,000. inhibition, % at 10 µM
Active calls of the source: *; ! = not active in a repeat. Only some compounds are listed: those with a hit (about 3.5% of all), similar ones and a draw of the others. Cut-off read from the data, not from the text of the source: active = inhibition above about 50%; inactive = the rest.

For Cc1oc(C(=O)O)cc1COc1ccc2c(C)c(C)c(=O)oc2c1C the results were mHTT CaM bind 8.0 and Pf apPOL block -5.8.
For Cc1nc(C(=O)N2CCSCC2)c(C)o1 the results were mHTT CaM bind -6.0 and Pf apPOL block -1.8.
Screening CN1C(=O)C2(NN=C(c3ccccc3)S2)c2cc(Br)ccc21 (stereo unspecified) returned mHTT CaM bind 100.0* and Pf apPOL block -3.3.
`CCCc1cc(C2CCCN2C(=O)c2nn(C)cc2Cl)no1` (stereo unspecified) gave mHTT CaM bind -5.9 and Pf apPOL block -2.2.
For CC1CCCN(C(=O)C2CC(=O)N(c3ccccc3)C2)C1 (stereo unspecified) the results were mHTT CaM bind 3.6 and Pf apPOL block 3.0.
CS(=O)(=O)NCCNc1ccc([N+](=O)[O-])cc1Cl was read as mHTT CaM bind 4.3 and Pf apPOL block -3.6.
`NC(=S)c1ccc(Oc2ccc(Cl)cc2)nc1` gave Pf apPOL block -4.4.
For Cc1cc(C)c(C)c(S(=O)(=O)N2CCC(c3c[nH]c4c(C)cccc34)CC2)c1C the results were mHTT CaM bind 50.2* and Pf apPOL block -5.0.
`CCOC(=O)N1CCC2(CC1)N=C(c1ccccc1O)CC(c1cc(Cl)ccc1O)N2` (stereo unspecified) gave mHTT CaM bind 9.0 and Pf apPOL block -3.3.
Fc1ccc(-n2nc3ccc4nonc4c3n2)cc1 was read as mHTT CaM bind -10.6 and Pf apPOL block -4.4.
For Cc1ccc(-n2nc(C)c3sc(N4CCCN(C(=O)C5CCCC5)CC4)nc32)cc1 the results were mHTT CaM bind 26.1 and Pf apPOL block -2.2.
Screening COc1ccc(C2=N/C(=C\c3ccc(Cl)cc3)C(=O)O2)cc1[N+](=O)[O-] returned mHTT CaM bind 5.0 and Pf apPOL block -2.3.
`CC1CCN(C(=O)CSc2cn(Cc3ccc(F)cc3)c3ccccc23)CC1` gave mHTT CaM bind 83.0* and Pf apPOL block -1.7.
CCNC(=O)CCC(=O)N1CC2CCCN2c2ccccc21 (stereo unspecified) was read as mHTT CaM bind 11.5 and Pf apPOL block -2.6.
Screening C[C@@]12CCC=C[C@H]1[C@H](c1ccc3ccccc3c1Br)N(Cc1ccccc1)C2=O returned mHTT CaM bind 94.2* and Pf apPOL block 2.7.
O=C(C1CC1)N1CCN(C(=O)C2COCC(=O)N2Cc2ccccc2)CC1 (stereo unspecified) was read as mHTT CaM bind -8.5 and Pf apPOL block 4.0.
`CC(=O)Nc1c(C)cc(C(c2ccc(F)cc2)c2cc(C)c(NC(C)=O)c(C)c2)cc1C` gave mHTT CaM bind 3.0 and Pf apPOL block -1.0.
`CCCC1=NN(c2ccccc2)C(=O)/C1=C\c1cc(Br)c(O)c(OC)c1` gave mHTT CaM bind 67.0* and Pf apPOL block -1.9.
O=C(Nc1ccccc1[N+](=O)[O-])c1cc(S(=O)(=O)NC2CCCCC2)c(Cl)cc1Cl was read as mHTT CaM bind 57.5* and Pf apPOL block -3.8.
CCCN(CCC)S(=O)(=O)c1cc(C(=O)Nc2ccc(F)c(F)c2)ccc1F was read as mHTT CaM bind -23.0 and Pf apPOL block 27.2.
For CC(C)c1ccccc1NC(=O)COc1ccc([N+](=O)[O-])cc1 the results were mHTT CaM bind -2.5 and Pf apPOL block -4.4.
For O=C(NCc1cccnc1)c1cccc(CN2C(=O)CSc3ccccc32)c1 the results were mHTT CaM bind 92.1* and Pf apPOL block 2.8.
`Cc1c(OCc2ccc(Cl)c(Cl)c2)ccc(C(=O)C=CN(C)C)c1O` gave Pf apPOL block -12.0.
Screening O=C1CCC(OCc2ccccc2)CCN1CC[C@@H](Sc1ccccc1)c1ccccc1 (stereo partly specified) returned mHTT CaM bind 79.7* and Pf apPOL block 1.6.
For O=C(Nc1cc(-c2ccco2)nn1CCO)c1cnccn1 the results were mHTT CaM bind 92.2* and Pf apPOL block -1.2.
Cc1ccccc1-c1ccc(CN2C(C(C)C)C(=O)N(Cc3cn(CCC4OCCO4)nn3)CCS2(=O)=O)cc1 (stereo unspecified) was read as mHTT CaM bind 71.1* and Pf apPOL block -5.2.
`O=C(NCCOc1ccc(-c2ccccn2)nn1)c1ccco1` gave mHTT CaM bind 100.3* and Pf apPOL block -8.8.
Screening O=C(CCCc1ccccc1)Nc1cccc([N+](=O)[O-])c1 returned mHTT CaM bind 3.7 and Pf apPOL block -4.4.
Screening O=C1C[C@@H]2CCN3C(=O)CCC[C@@H]([C@H]23)[C@@H]1Cc1ccccc1 returned mHTT CaM bind 1.9 and Pf apPOL block -4.9.
For O=C1CSC(c2ccc(F)cc2)N1Cc1ccccc1 (stereo unspecified) the results were mHTT CaM bind -5.0 and Pf apPOL block -0.1.
`CN1C2=NCCN2C(=O)c2cc(Cl)ccc21` gave Pf apPOL block -5.4.
For CN(Cc1cccs1)C(=O)NC(C)(C)C the results were mHTT CaM bind 0.5 and Pf apPOL block 4.4.
COc1ccc(C(=O)Nc2c3c(nn2-c2cccc(C)c2)CSC3)cc1 was read as mHTT CaM bind 35.0 and Pf apPOL block -8.0.
Screening Cc1ccnc(Nc2nc(-c3sc(C)nc3C)cs2)c1 returned mHTT CaM bind 30.4 and Pf apPOL block 0.7.
`CS(=O)(=NC(=O)Nc1ccccc1)c1cccs1` (stereo unspecified) gave Pf apPOL block -2.6.
CC(C)(C)C(=O)C=C1Nc2ccccc2SC1(O)CC(=O)C(C)(C)C (stereo unspecified) was read as mHTT CaM bind 51.1*.
`Cn1c(CNC(=O)C2CCN(c3nnc4ccccn34)CC2)nc2ccccc21` gave mHTT CaM bind 0.5 and Pf apPOL block -8.9.
For O=[N+]([O-])c1ccc(C2CNC(c3ccccc3)O2)cc1 (stereo unspecified) the results were mHTT CaM bind -2.0 and Pf apPOL block 0.3.
CN1CCC2(CC1)N=C(c1ccccc1O)CC(c1ccccc1O)N2 (stereo unspecified) was read as mHTT CaM bind 28.1 and Pf apPOL block -0.4.
Screening COc1cc(OC)cc(C(=O)N2CCN(c3cc(-c4ccccc4)[nH]n3)CC2)c1 returned mHTT CaM bind 6.7 and Pf apPOL block -2.4.
Screening COc1cccc(CN2CCc3c(cc(C(=O)Nc4ccc(F)cc4C)n3C)C2)c1 returned mHTT CaM bind 64.8* and Pf apPOL block -5.6.
Screening CCn1c(N2CCC(C(=O)N3CCN(c4ccc(F)cc4)CC3)CC2)cc(=O)n(C)c1=O returned mHTT CaM bind 70.5* and Pf apPOL block 3.7.
For CN(CC1OCCO1)c1ccc(N2C(=O)C3C4C=CC(C4)C3C2=O)cc1[N+](=O)[O-] (stereo unspecified) the results were mHTT CaM bind 6.0 and Pf apPOL block -14.9.
For Cc1ccc(C(=O)Nc2c3c(nn2-c2cccc(C)c2C)CSC3)cc1[N+](=O)[O-] the results were mHTT CaM bind 6.0 and Pf apPOL block 3.6.
Screening CCNC(=O)CN1C(=O)CCSc2ccccc21 returned mHTT CaM bind -5.1 and Pf apPOL block -1.9.
O=C(c1cccc(Cl)c1)N1CCC(c2ccn3ncc(C(=O)N4CCCC4)c3c2)CC1 was read as mHTT CaM bind 10.0 and Pf apPOL block -10.6.
Screening Cc1cc(C(=O)Nc2nnc(-c3cccs3)o2)no1 returned mHTT CaM bind -0.9 and Pf apPOL block 7.3.
`CSc1ccccc1NC(=O)c1ccc(-n2ccnc2)nn1` gave mHTT CaM bind 31.3 and Pf apPOL block -3.5.
Screening COc1cc(OC)c2c(-c3ccccc3)cc(=O)oc2c1C(CCN1CCN(c2ccccc2)CC1)c1ccc(N(C)C)cc1 (stereo unspecified) returned mHTT CaM bind 68.8* and Pf apPOL block -6.0.
For COc1ccccc1CN1COc2ccc3c(c2C1)OC(=Cc1ccncc1)C3=O the results were mHTT CaM bind 100.3* and Pf apPOL block -20.8.

Screening data: PubChem BioAssay, University of Kansas High Throughput Screening Laboratory
